The text below walks through data of PubChem BioAssay.

Test [1] in a line: A549 cell viability effects, profiling panel, calcein-AM fluorescence, 48 h, basal (AID 1162). The following applies: higher = more signal.
A short description of test [2]: adipocyte viability effects, profiling panel, cell-based, 3T3-L1 adipocytes, calcein-AM fluorescence, 48 h, basal (AID 1163). The following applies: 3T3-L1 adipocytes viability, higher = more signal.
Test [3] can be described thus: HepG2 cell viability effects, profiling panel, calcein-AM fluorescence, 48 h, basal (AID 1164). To be noted: higher = more signal.
Test [4] is described as follows: MM1S cell viability effects, profiling panel, calcein-AM fluorescence, 48 h, basal (AID 1165).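 Also: viability of MM1S multiple myeloma cells under basal unstimulated conditions.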 To be noted: higher = more signal.
Test [5] can be described thus: basal RPMI8226 viability, no added stimulus, profiling panel, cell-based, calcein-AM fluorescence, 48 h, PK04 Diversity Set (AID 1166).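 Also: cells grown under basal conditions without added stimulus.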 To be noted: RPMI8226 myeloma viability, higher = more signal.
Test [6] can be described thus: basal HepG2 mitochondrial membrane potential changes, profiling panel, cell-based, JC-1 fluorescence, 24 h, 100 nL compound (AID 1167). The following applies: higher = more signal.
Test [7] is described as follows: basal 3T3-L1 adipocyte mitochondrial potential changes, profiling panel, cell-based, JC-1 fluorescence, 3T3-L1 adipocytes, 24 h, 100 nL compound (AID 1168). To be noted: JC-1 mitochondrial fluorescence, higher = more signal, called active from +8 up or from −8 down.
The nature of test [8]: basal RPMI8226 mitochondrial membrane potential changes, profiling panel, cell-based, JC-1 fluorescence, 24 h, 100 nL compound (AID 1169). To be noted: RPMI8226 myeloma, JC-1 mitochondrial potential fluorescence, higher = more signal.
A short description of test [9]: basal MM1S mitochondrial membrane potential changes, profiling panel, cell-based, JC-1 fluorescence, 24 h, 100 nL compound (AID 1170). To be noted: higher = more signal.
A short description of test [10]: A549 lung cancer cell viability effects, profiling panel, resazurin fluorescence, 24 h, PK04 Diversity Set (AID 1171). The following applies: higher = more signal, called active from +8 up or from −8 down.

Molecules are shown by their SMILES. Active and inactive are the calls of the source.
Also: test concentration not given here.

On to `CC(C)N1C(=O)C[C@@](C(=O)NCCCN(C)C)(c2ccc([N+](=O)[O-])cc2)[C@H]1c1ccc(CO)cc1`, for which the z-score in test [1] is 0.173; in [2] it was 0.165; in [3] it was -0.093; in test [4] it was -0.367; in [5], 0.768; in test [6], -0.459. The z-score in [7] was -1.18 (inactive); in test [8] it was 0.701; in [9] it was 0.169; in test [10], -0.28 (inactive).

Turning to `COc1ccc([Si](C)(C)[C@@H]2[C@@H](CC(=O)N3Cc4ccccc4C[C@H]3CO)O[C@]3(C(=O)N(C)c4ccccc43)[C@H]2C)cc1`, the z-score in [1] is -2.16; in test [2], 0.0677; in [3], -4.12; in test [4], -2.66; in test [5] it was -4.4; in [6] it was -0.682. For the same compound, the z-score was 1.08 (inactive) in [7], -1.14 in [8], -2.28 in test [9] and -1.42 (inactive) in test [10].

As to `COc1ccc([Si](C)(C)[C@H]2[C@H](CCO)O[C@@]3(C(=O)N(Cc4cccc(N5C(=O)COc6ccccc65)c4)c4ccccc43)[C@@H]2C)cc1`, the z-score in test [1] was -0.533; in test [2], 0.167; in test [3], -4.12; in [4], -2.21; in test [5], -3.93; in [6], 0.0559. Besides, the z-score in [7] is 1.93 (inactive); in test [8] it was -1.05; in [9], -1.5; in test [10], -2.14 (inactive).

Regarding `OCCCC1=CC(c2ccc(CN3CCCC3)cc2)N(Cc2sc3ccccc3c2Cl)CC1` (stereo not given), the z-score in test [1] is 0.48; in [2], -0.301; in test [3] it was 0.212; in test [4] it was -3.45; in test [5], -3.64; in test [6] it was 3.4. Moreover, the z-score was 0.0544 (inactive) in test [7], -0.252 in test [8], -0.356 in test [9] and 0.341 (inactive) in [10].

Consider `C=CCNC(=O)[C@@H]1[C@H]2C(=O)O[C@H](c3ccccc3)[C@H](c3ccccc3)N2[C@H](c2ccc(O)cc2)[C@@]12C(=O)N(C(=O)OCCOC)c1ccc(C#CC3(O)CCCCCC3)cc12`, for which the z-score in test [1] was 0.0287; in test [2], 0.284; in test [3], 0.446; in test [4] it was 0.362; in test [5], 0.895; in [6], 0.577. In addition, the z-score in [7] was 0.8 (inactive); in [8], 0.244; in [9] it was -0.432; in [10], 0.395 (inactive).

On to `COc1ccc([Si](C)(C)[C@@H]2[C@@H](CC(=O)N(CCO)Cc3ccccc3)O[C@]3(C(=O)N(Cc4cccc(N5C(=O)c6cccc7cccc5c67)c4)c4ccccc43)[C@H]2C)cc1`, for which the z-score in test [1] is -1.32; in test [2], 1.43; in test [3], -1.12; in test [4] it was -1.48; in test [5], -3.72; in test [6] it was 0.641. Also, the z-score in test [7] was 2.03 (inactive); in test [8], -1.02; in test [9] it was -1.4; in test [10] it was -0.999 (inactive).

Turning to `O=C(N1CCCCC1)[C@@]1(CCS(=O)(=O)c2ccccc2)COC(c2ccc(OCCCO)cc2)=N1`, the z-score was 0.606 in test [1]; -0.609 in [2]; 0.299 in [3]; -1.03 in test [4]; 0.0963 in test [5]; 0.147 in test [6]. Besides, the z-score in test [7] was -0.328 (inactive); in test [8], -1.13; in [9] it was -1.16; in test [10], 0.327 (inactive).

As for `C=CCC(OC(C)=O)[C@@H]1[C@@H](N(Cc2ccc(-c3cccc(C(F)(F)F)c3)o2)C(=O)c2ccc(C)cc2)c2cc(OCCCO)ccc2N1C(=O)c1ccc2ccccc2c1` (stereo not given in full), the z-score in test [1] is -0.403; in test [2], 0.821; in test [3], 0.236; in test [4] it was 0.47; in test [5], 0.966; in [6], 3.41. Also, the z-score was 0.586 (inactive) in test [7], 0.102 in test [8], -0.555 in [9] and 0.462 (inactive) in test [10].

As to `CC(CO)N1C(=O)[C@@H]2[C@H]3C(=O)OCC=C[C@H]3OC23C=CCN(CCN2CCOCC2)C(=O)[C@@H]13` (stereo not given in full), the z-score in test [1] was -0.313; in [2], 0.344; in test [3], -0.0457; in test [4], 0.646; in test [5] it was -0.0704; in [6], -0.382. In addition, the z-score in test [7] is 0.126 (inactive); in test [8], 0.0907; in test [9], 0.12; in test [10], -0.147 (inactive).

In the case of `Cc1ccc(S[C@]2(C(=O)O)CC(=O)N(Cc3cc(C(F)(F)F)cc(C(F)(F)F)c3)[C@@H]2c2ccc(CO)cc2)cc1`, the z-score in test [1] was -0.192; in [2] it was -0.228; in test [3] it was -0.618; in test [4], -0.424; in [5] it was -0.82; in test [6] it was -0.555. The z-score was -0.717 (inactive) in test [7], 0.83 in test [8], -0.694 in test [9] and -0.0055 (inactive) in [10].

Consider `Cc1ccc(S[C@]2(C(=O)NCCCN(C)C)CC(=O)N(C3CCCCC3)[C@@H]2c2ccc(CO)cc2)cc1`, for which the z-score in test [1] was 0.242; in [2], -0.148; in test [3] it was -0.0685; in test [4], -1.96; in test [5], -0.0053; in test [6], 1.53. The z-score in test [7] was -0.112 (inactive); in test [8], -0.151; in test [9], -0.528; in test [10], 1.06 (inactive).

For `COC(=O)c1nc2oc1CC[C@@H](CO)NC(=O)N(C)Cc1cnnn1C[C@H](Cc1ccccc1)NC2=O`, the z-score in test [1] is 0.0656; in test [2], -0.65; in test [3], 0.537; in test [4], 1.01; in test [5], 0.529; in test [6], 0.912. For the same compound, the z-score in [7] is 1.25 (inactive); in [8], -0.912; in test [9] it was -0.511; in test [10], 0.634 (inactive).

Consider `O=C1O[C@H](c2ccccc2)[C@H](c2ccccc2)N2[C@H]1[C@@H](C(=O)Nc1nc3ccccc3s1)[C@]1(C(=O)Nc3ccc(C#CCCO)cc31)[C@H]2c1ccc(O)cc1`, for which the z-score is 0.695 in test [1]; 0.215 in test [2]; -0.257 in test [3]; -2.26 in [4]; -3.96 in test [5]; -3.86 in [6]. Moreover, the z-score is -0.525 (inactive) in test [7], -1.25 in [8], -1.48 in test [9] and 0.679 (inactive) in [10].

Turning to `O=C(NCC(F)(F)F)[C@@H]1c2ccccc2C(=O)N(Cc2cc(F)cc(C(F)(F)F)c2)[C@H]1c1ccc(CO)cc1`, the z-score in test [1] is 0.792; in [2], 0.929; in [3], -0.158; in test [4] it was 0.227; in test [5] it was -0.202; in test [6], 1.23. Further, the z-score in test [7] is 0.00233 (inactive); in test [8], -0.656; in [9] it was -0.389; in test [10], 0.44 (inactive).

Take `NC(=O)NCC#Cc1ccc2c(c1)[C@]1(C(=O)N2)[C@H](C(=O)O)[C@H]2C(=O)O[C@H](c3ccccc3)[C@H](c3ccccc3)N2[C@@H]1c1ccc(OCCO)cc1`: the z-score in test [1] is 0.0179; in test [2] it was 0.359; in [3] it was -0.519; in [4] it was 0.231; in test [5], 0.12; in test [6], -2.3. The z-score in [7] was -0.483 (inactive); in test [8], 0.00293; in test [9], 0.12; in test [10], 0.721 (inactive).

For `CC1=C([C@H](O)CCc2ccccc2)[C@H](CO)[C@@H]2C(=O)N(C)C(=O)[C@@H]2C1`, the z-score in [1] was 1.18; in test [2] it was -0.371; in test [3], -0.473; in [4] it was 0.236; in test [5] it was -0.245; in test [6], -0.622. Moreover, the z-score in test [7] is 0.459 (inactive); in test [8] it was -0.0985; in test [9] it was -0.279; in test [10] it was -0.39 (inactive).
